# High-throughput results: PubChem BioAssay, National Center for Advancing Translational Sciences (NCATS)
# In the library only some 5.7% were active in any assay of this set; here they are far more common.
# ClpP mod: qHTS Assay for Activators of ClpP | Potency, µM (doses to about 57.5 µM), without a hit: at the top dose activity change, negative = active | 1.9% of 340,000 active | AID 651965, 2013 | ATP-dependent Clp protease proteolytic subunit (Bacillus subtilis (strain 168)), P80244 | purified B. subtilis ClpP, FRET peptide cleavage, 20 min; active = well fitted falling curve with a large enough effect; inconclusive = small, poorly fitted or top-dose-only effect; inactive = no such curve, though single readings can be large or run the other way; also: potency is read from the fitted curve at half-maximal effect; the source files actives as falling curves though it sought activators and does not explain the sign; nearly all actives have a fitted effect of over 65% in size
# Target sequence (P80244 whole entry, looked up): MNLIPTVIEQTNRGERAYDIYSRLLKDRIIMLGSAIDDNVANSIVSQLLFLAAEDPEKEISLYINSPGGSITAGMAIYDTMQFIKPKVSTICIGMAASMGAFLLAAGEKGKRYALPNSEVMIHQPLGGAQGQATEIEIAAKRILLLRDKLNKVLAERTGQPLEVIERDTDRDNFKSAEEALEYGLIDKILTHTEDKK
#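 Purified B. subtilis ClpP, 10 microg/mL final in Tris/HCl pH8 with KCl, BSA, glycerol and Tween-20, cleaved an Abz/nitrotyrosine-quenched decapeptide. Fluorescence (ex 320, em 430) was read at 0 and 20 min at room temperature. Delta was normalized to 5.8 microM ADEP and DMSO/no-enzyme controls.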
# DRD3 agonist: agonists of human D3 dopamine receptor; 0.58% of 410,000 active; max activation, %; D3R DiscoveRx beta-arrestin cells, luminescence, 90 min; P35462; AID 652048; in the data active = max activation above about 30%; also: 0% is about no effect
#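 Cells at 1500/well, incubated overnight, then treated with pinned compounds (dopamine as control) for 90 min at 37 degrees C. DiscoveRx reagent added for 30 - 60 minutes at room temperature; luminescence read.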
# D3 antag: blocks the human D3 dopamine receptor; D3R cells, DiscoveRx beta-arrestin luminescence, antagonist mode; hits give low values; 2.5% of 360,000 active; AID 652054; P35462; max response, negative = inhibition, %; in the data active = max response below about -50%; inconclusive = no clear call, values can overlap the other calls; also: % is scaled to controls: 0 for no effect and ±100 for the full control effect
#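 Cells plated overnight at 1500 cells/well, then exposed to library compounds with dopamine controls for 90 minutes at 37 degrees C. DiscoveRx reagent added for 30–60 minutes at room temperature; luminescence read, quantitative HTS format.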
# GLP-1R inv ag: GLP-1 receptor (human) inverse agonism; P43220; HEK293 GLP-1R CRE-luciferase, luminescence, 24 h; GLP-1R form is constitutively active; Potency, µM (highest dose often 38.3 µM), for the others: at the highest dose activity change, negative = inhibition, actives largely listed as inhibitors; 1.6% of 410,000 active; also: potency is read from the fitted curve at half-maximal effect; % is scaled to controls: 0 for no effect and ±100 for the full control effect; nearly all actives have a fitted effect of over 55% in size
# Target sequence (P43220 whole entry, looked up): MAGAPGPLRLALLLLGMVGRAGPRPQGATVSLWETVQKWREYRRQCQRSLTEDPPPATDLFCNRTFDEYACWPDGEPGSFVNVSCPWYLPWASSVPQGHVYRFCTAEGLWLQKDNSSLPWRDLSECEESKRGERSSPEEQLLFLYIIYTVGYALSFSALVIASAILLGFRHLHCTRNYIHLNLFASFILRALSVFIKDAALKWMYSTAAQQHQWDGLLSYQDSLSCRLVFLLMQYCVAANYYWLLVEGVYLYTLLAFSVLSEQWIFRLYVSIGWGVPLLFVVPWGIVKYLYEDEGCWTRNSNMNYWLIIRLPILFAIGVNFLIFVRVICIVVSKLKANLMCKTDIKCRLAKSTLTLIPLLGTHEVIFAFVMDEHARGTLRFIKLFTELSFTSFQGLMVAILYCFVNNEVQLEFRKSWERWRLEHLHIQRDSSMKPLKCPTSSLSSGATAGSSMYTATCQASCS
#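 Stable HEK293 clone (constitutively active GLP-1R + cAMP-response luciferase); 200 cells/uL plated, 12 h pre-culture, compound 24 hr, 37 deg C/5% CO2; detection reagent 12 min RT; luminescence.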
# GLP-1R agonist: activates the human GLP-1 receptor; HEK293 GLP-1R CRE-luciferase, luminescence, 4-6 h; cells express a hypersensitive GLP-1R form; AID 624172; 0.007% of 380,000 active; P43220; Potency, µM (top dose mostly 45.6 µM), without a hit: top-dose activation, most hits filed as activators; also: potency is read from the fitted curve at half-maximal effect; % of control where 0% means no effect
# GLP1R cytotox: cytotoxicity counter-screen for GLP-1 receptor inverse agonists; HEK293 cAMP-luciferase reporter cells, luminescence, 24 h; Potency, µM (highest dose often 38.3 µM), inactives show top-dose activity change, negative = inhibition, hits mostly inhibitors; 0.13% of 410,000 active; AID 624418;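 also: loss of luciferase light is scored as toxicity; potency is read from the fitted curve at half-maximal effect; % is scaled to controls: 0 for no effect and ±100 for the full control effect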
#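 Seeding density was 200 cells/uL; after overnight-length (12 h) culture, 23 nL compounds went on for 24 h at 37 °C. Readout used a luciferase detection reagent, luminescence taken after 12 min at room temperature.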
# Active calls of the source: *; ? = inconclusive; . = not tested or not shown; ! = not confirmed by another sample; [ ] = remark or other dose. Unless noted, calls follow the shape of the dose curve; as a rule, active = well fitted curve in the direction sought with a large enough effect; inconclusive = small, poorly fitted or top-dose-only effect, or another doubt; inactive = no such curve, though single readings can be large; an effect the other way counts as inactive or inconclusive.
SMILES,ClpP mod,DRD3 agonist,D3 antag,GLP-1R inv ag,GLP-1R agonist,GLP1R cytotox
CCN(CC)S(=O)(=O)c1ccc(Cl)c(C(=O)NC2CCN(Cc3ccccc3)CC2)c1,0%,-6,-65*,?,4%,-10%
CC1CCN(c2ccc3c(c2)S(=O)(=O)c2cccc(C(=O)NCc4cccc(F)c4)c2C3=O)CC1,0%,106*,100,19%,10%,7%
Cc1ccc(-n2ncc(C(=O)Nc3ccc4c(c3)OCO4)c2C2CCN(C(=O)OC(C)(C)C)CC2)c(C)c1,-1%,1,.,?,.,0%
CC(C)(C)c1cc(C(=O)NC2CC2)n(Cc2ccc(F)cc2)n1,.,7,-11,?,10%,-3%
CC(=O)c1sc2nc(-c3ccc(C)cc3)c3c(c2c1N)CCCC3,-29%,52*,68,-21%,15%,399%
COc1ccc(S(=O)(=O)N2CCCCC2)cc1NC(=O)COC(=O)c1ccco1,5%,3,-15,-10%,4%,-16%
Cc1ccc(C)n1-c1nnc(N2CCC(C(=O)Nc3ccccc3Br)CC2)s1,11%,5,.,-5%,.,-5%
CC(=O)c1cc(C(=O)NC2CCCc3c2cnn3-c2cc(C)cc(C)c2)[nH]n1 (centres undefined),32µM*,0,-7,-7%,2%,0%
CN1C(=O)[C@H]2[C@@H](c3ccc(C(F)(F)F)cc3)N[C@]3(CCCN(Cc4ccc(Cl)cc4)C3=O)[C@H]2C1=O,2%,8,22,11µM*,0%,-32%
O=C(N/N=C1\C/C(=N\NC(=O)c2ccncc2)c2ccccc21)c1ccncc1,1%,-14,-6,10%,-4%,-28%
COCCn1c(CNC(=O)c2cccc(N(C)C)c2)nc2cccnc21,-13%,7,.,43%,.,-4%
CCCCC1Cc2[nH][nH]c(=O)c2C(c2ccc(F)cc2)O1 (centres undefined),3%,-11,0,?,-6%,0%
CC(C)(NC(=O)c1cc(Cl)c2ccccc2c1O)C(=O)O,4%,3,11,-16%,-3%,14%
CC(=O)N(C)c1ccc(NC(=S)Nc2ccccc2)cc1,-2%,-14,-27,-7%,7%,13%
Cc1ccc(NC(=O)CN(C)C(=O)C(Sc2ccccc2)c2ccccc2)cc1 (centres undefined),0%,-1,-21,8.9µM*,0%,-26%
O=C(NNc1ccc(F)cc1)c1c(F)cccc1Cl,0%,0,4,1.1µM*,0%,-25%
COc1ccc(C(=O)O)cc1S(N)(=O)=O,0%,-12,-60*,4%[7.66 µM],-1%,-5%[7.66 µM]
CCc1c(C)nc2cc(-c3ccc(OC)cc3)[nH]n2c1=O,32µM*,-1,12,-10%,5%,-25%
COc1ccc(CCNc2ncnc3c2c(-c2ccccc2)cn3-c2ccc(Cl)cc2)cc1OC,22µM*,4,.,-3%,.,-2%
Cc1nc2scc(C)n2c(=O)c1S(=O)(=O)NCc1ccccc1,4%,2,-5,-4%,-5%,-7%
Cc1nc2ccccc2nc1N1CCCCC1,-4%,1,-15,-12%,3%,7%
O=C(Nc1ccc(C(=O)NCCCN2CCN(c3ccc(F)cc3)CC2)cc1)C1=CSCCO1,0%,-22,-92*,-37%,0%,-10%
CCOc1ccc(NC(=O)Cc2ccc(-n3c(C)nc4cccnc43)cc2)cc1,0%,2,.,-5%,.,0%
COc1ccc(CCN2C(=O)CSC2=S)cc1OC,.,10,2,5.6µM*,2%,?
COC1CC(O[C@H]2/C(C)=C/CC3CC(C[C@]4(CCC(C)C(C5CCCCC5)O4)O3)OC(=O)[C@H]3C=C(C)/C(=N/O)C4OC/C(=C\C=C\[C@@H]2C)[C@@]43O)OC(C)C1O (some centres undefined),.,.,.,.,-5%,.
SMILES,ClpP mod,DRD3 agonist,D3 antag,GLP-1R inv ag,GLP-1R agonist,GLP1R cytotox
COc1ccc(CCNC(=O)c2[nH]c(C)c(C(C)=O)c2C)cc1,35µM*,8,35,-10%,12%,-15%
Fc1ccc(-c2ccc3c(c2)C2CC3CCN2Cc2ccc3c(c2)OCO3)cc1 (centres undefined),2%,-47,-7,?,-1%,13%
Cc1nnc2n(Cc3ccccc3)c(=O)c3c4c(sc3n12)COC(C(C)C)C4 (centres undefined),1%,1,4,15%,11%,0%
COC(=O)c1ccc(NC(=O)CSc2n[nH]c(CC(C)C)n2)cc1,0%,0,.,-9%,.,15%
O=C(O)c1ccc(N/N=C/c2c(F)cccc2Cl)cc1,2%,8,-2,5µM*,-5%,-2%
c1ccc2c(c1)OCC(c1nnc3sc(-c4ccc5c(c4)OCO5)nn13)O2 (centres undefined),28µM*,-2,-12,5%,2%,-7%
COc1ccc(N2CCN(CCOc3ccc4c(C)cc(=O)oc4c3)CC2)cc1,-17%,-17,-51*,19%,3%,4%
CCN1CCN(CCC(=O)Nc2ccccc2OC)CC1,-2%,-5,?,2%,-1%,-3%
CC1CCN(CCCCOc2ccc(Br)cc2)CC1,-7%,-18,-52*,-31%,-3%,-23%
CCc1ccc2oc(-c3ccc(OC)cc3)cc(=Nc3c(C)n(C)n(-c4ccccc4)c3=O)c2c1,4%,-8,8,10µM*,-4%,-11%
Cc1ccc[n+](C(C)C(=O)Nc2ccc(C)c([N+](=O)[O-])c2)c1 (centres undefined),1%,-11,-70*,0%,-12%,0%
O=C(/C=C/Sc1ccc(C(F)(F)F)cn1)c1ccccc1,0%,-16,-69*,11%,-1%,8%
CCCCCCn1c(C)nc2c(c1=O)c1nc3ccccc3nc1n2/N=C/c1ccco1,-7%,0,-4,0%,-5%,-29%
CCN1CCN(C(=S)Nc2ccc(Cl)c(Cl)c2)CC1,-3%,-31,-50*,?,-9%,4%
Clc1ccc2[nH]c3c(N4CCC5(CC4)OCCO5)ncnc3c2c1,13µM*,1,34,?,-13%,?
S=C(Nc1cc(Cl)cc(Cl)c1)NC1CCN(Cc2ccccc2)CC1,0%,-14,-94*,4µM*,-2%,?
CC1CCN(C(=O)Cn2cc(SCc3cccc(F)c3)c3ccccc32)CC1,2%,-5,.,?,.,-19%
Cn1ccnc1SCc1cn2cc(Br)ccc2n1,0%,1,?,4.5µM*,-21%,-13%
